# High-throughput results as filed in PubChem.
# Shown are actives, neighbours in structure and some others; about 21% of the full set was active somewhere.
# DT40 TDP1 CPT = DT40-hTDP1 cell growth loss with CPT | chicken DT40 Tdp1-/-;hTDP1 cells + 20 nM CPT, ATP luminescence, 48 h | Potency, µM (series often up to 46.2 µM), without a hit: at the highest dose activity change, negative = growth inhibition, most hits filed as inhibitors | hit rate 12% among 420,000 | AID 686979; note: potency is the fitted concentration of half-maximal effect; % is set by controls: 0 for no effect and ±100 for the full control effect; nearly all actives have a fitted effect of over 55% in size
#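 Chicken DT40 Tdp1-/- cells complemented with human TDP1, 400 cells/well, exposed to compounds plus 20 nM camptothecin for at least 48 h at 37 C; viability read as ATP content by CellTiter-Glo luminescence.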
# D3 ag = activates the human D3 dopamine receptor. D3R DiscoveRx beta-arrestin cells, luminescence, 90 min. hit rate 0.58% among 410,000. max activation, %. AID 652048; in the data active = max activation above about 30%; note: 0% is about no effect
# Target sequence (P35462 whole entry, looked up): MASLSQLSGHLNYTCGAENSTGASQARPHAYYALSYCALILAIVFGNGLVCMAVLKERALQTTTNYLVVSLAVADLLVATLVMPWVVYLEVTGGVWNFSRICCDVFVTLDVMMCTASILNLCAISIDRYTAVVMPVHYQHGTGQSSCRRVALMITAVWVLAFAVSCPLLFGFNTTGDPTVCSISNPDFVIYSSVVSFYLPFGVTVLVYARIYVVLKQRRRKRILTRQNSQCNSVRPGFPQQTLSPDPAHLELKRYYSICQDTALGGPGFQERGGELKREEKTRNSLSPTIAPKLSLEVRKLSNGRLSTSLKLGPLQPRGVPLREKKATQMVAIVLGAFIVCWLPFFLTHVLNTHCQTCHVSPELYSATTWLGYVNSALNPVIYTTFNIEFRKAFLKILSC
#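 Cells at 1500/well, incubated overnight, then treated with pinned compounds (dopamine as control) for 90 min at 37 degrees C. DiscoveRx reagent added for 30 - 60 minutes at room temperature; luminescence read.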
# DT40 TDP1 no CPT = qHTS for Inhibitors of human tyrosyl-DNA phosphodiesterase 1 (TDP1): qHTS in cells in absence of CPT; Potency, µM (series often up to 46.2 µM), inactives show top-dose activity change, negative = growth inhibition, hits mostly inhibitors; hit rate 15% among 420,000; DT40 Tdp1-/- hTDP1 cells, no CPT, ATP luminescence, 48 h; note: potency is the fitted concentration of half-maximal effect; % is set by controls: 0 for no effect and ±100 for the full control effect; nearly all actives have a fitted effect of over 55% in size
#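 Camptothecin absent (DMSO only). Human TDP1-complemented DT40 knockout cells, 400 cells/well, 37 °C for minimum 48 hr; ATP measured via CellTiter-Glo, 30 min dark incubation, luminescence.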
# D3 antag = D3 dopamine receptor (human) antagonism | P35462 | D3R cells, DiscoveRx beta-arrestin luminescence, antagonist mode; stronger effect = lower value | max response, negative = inhibition, % | hit rate 2.5% among 360,000 | AID 652054; in the data active = max response below about -50%; inconclusive = no clear call, values can overlap the other calls; note: % is set by controls: 0 for no effect and ±100 for the full control effect
#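 Cells expressing the human receptor were seeded at 1500 cells/well, incubated overnight at 37 degrees C in 5% CO2, then exposed to library compounds with dopamine controls for 90 minutes at 37 degrees C before luminescent detection.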
# IL1B secr inh = inflammasome signaling inhibition, IL-1 beta readout; THP-1 LPS/ATP IL-1B secretion, AlphaLISA, 16 h; stronger effect = lower value; activity change, % at 57.5 µM; hit rate 4.7% among 360,000; AID 743279; in the data active = activity change below about -50%; inconclusive = mostly about -30% to -49%; note: % is set by controls: 0 for no effect and ±100 for the full control effect
#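 THP-1 cells pretreated 1 hr with compounds (up to 57.5 uM final), then stimulated with LPS (250 ng/mL final) plus ATP (1.25 mM final); secreted IL-1B measured by AlphaLISA after 16 hr, decreased signal indicating inhibition.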
# ClpP mod = qHTS Assay for Activators of ClpP; ATP-dependent Clp protease proteolytic subunit (Bacillus subtilis (strain 168)), P80244; purified B. subtilis ClpP, FRET peptide cleavage, 20 min; Potency, µM (top dose mostly 57.5 µM), inactives show top-dose activity change, negative = active; hit rate 1.9% among 340,000; AID 651965, 2013; active = well fitted falling curve with a large enough effect; inconclusive = small, poorly fitted or top-dose-only effect; inactive = no such curve, though single readings can be large or run the other way; note: potency is the fitted concentration of half-maximal effect; the source files actives as falling curves though it sought activators and does not explain the sign; nearly all actives have a fitted effect of over 65% in size
# Target sequence (P80244 whole entry, looked up): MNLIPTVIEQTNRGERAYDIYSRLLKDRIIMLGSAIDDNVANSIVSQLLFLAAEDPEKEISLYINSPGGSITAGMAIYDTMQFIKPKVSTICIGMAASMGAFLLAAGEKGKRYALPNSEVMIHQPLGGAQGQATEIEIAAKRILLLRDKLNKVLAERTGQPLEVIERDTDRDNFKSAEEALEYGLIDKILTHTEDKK
#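 Purified B. subtilis ClpP, 10 microg/mL final in Tris/HCl pH8 with KCl, BSA, glycerol and Tween-20, cleaved an Abz/nitrotyrosine-quenched decapeptide. Fluorescence (ex 320, em 430) was read at 0 and 20 min at room temperature. Delta was normalized to 5.8 microM ADEP and DMSO/no-enzyme controls.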
# * = called active by the depositor; ? = inconclusive; . = not tested or not shown; ! = a repeat was not active; [ ] = remark or other dose. Unless noted, calls come from the whole dose curve; as a rule, active = well fitted inhibition curve with a large enough effect; inconclusive = small, poorly fitted or top-dose-only effect; inactive = flat fitted curve, though single readings scatter.
SMILES,DT40 TDP1 CPT,D3 ag,DT40 TDP1 no CPT,D3 antag,IL1B secr inh,ClpP mod
COc1ccc(NC(=O)C2(S(=O)(=O)c3ccc(C)cc3)CC2)c(OC)c1,-11%,4,-22%,.,.,1%
COc1cccc(NC(=O)Nc2ccc3c(c2)N(C)C(=O)CS3)c1,?,14,21µM*,34,?,-1%
CCCC(=O)Nc1ccc2oc(=O)ccc2c1,-9%,0,-1%,-6,11,25µM*
O=C(CN1CCOCC1)Nc1nc2ccc([N+](=O)[O-])cc2s1,-21%,-22,-13%,-85*,27,-7%
CC(=O)Nc1ccc(NC(=O)C2(C)Cc3c(-c4ccc(NC(C)=O)cc4)ccnc3O2)cc1 (centres undefined),1%,3,2%,1,-18,-9%
Cc1ccc(-c2csc(NC(=O)CSc3nc(C)cs3)n2)cc1,?,-1,16µM*,28,-15,-1%
COc1ccc(-c2cn3c(C)c(C(=O)Nc4cccc(C)n4)sc3n2)cc1,?,12,23µM*,28,34,-11%
CO[C@H]1C[C@@H]2CC[C@@H](C)[C@@](O)(O2)C(=O)C(=O)N2CCCC[C@H]2C(=O)O[C@H]([C@H](C)C[C@@H]2CC[C@@H](OCCO)[C@H](OC)C2)CC(=O)[C@H](C)/C=C(\C)[C@@H](O)[C@@H](OC)C(=O)[C@H](C)C[C@H](C)/C=C/C=C/C=C/1C,0.042µM*,-7,0.027µM*,.,.,.
CCc1ccc(-c2cn(C3CCCCC3)c(=S)[nH]2)cc1,?,-2,8.2µM*,-7,-68*,.
CC1=C(C(=O)OC2CCCCCC2)C(c2ccc(Cl)cc2)CC(=O)N1 (centres undefined),?,-1,?,.,.,-6%
CCCCn1c(/C=N/Nc2nc3ccccc3[nH]2)nc2ccccc21,4.6µM*,-1,5.2µM*,-9,69,-8%
COc1ccccc1CCNC(=O)C(=O)NCC(c1ccc2c(c1)OCO2)N1CCOCC1 (centres undefined),?,-11,?,.,.,2%
Cc1cc(C)nc(NC(=NCCc2c[nH]c3ccccc23)NC(=O)C(C)(C)C)n1,?,-16,15µM*,9,-1,.
COc1ccc(CC(=O)OCCc2cc3cc(OC)c(OC)cc3c(=O)o2)cc1,1%,10,0%,-7,19,-19%
O=C1O[C@@H]2[C@@H](O)[C@H](O)O[C@@H]2[C@H]1O,10%,-7,0%,.,.,.
CN(C)S(=O)(=O)c1cccc(C(=O)NCCc2ccccc2)c1,-5%,-1,-23%,-19,-2,-3%
Cn1c(CCC(=O)OCC(=O)NCc2ccc3c(c2)OCO3)nc(=O)c2ccccc21,-1%,1,1%,4,4,0%
NC1=NC2OC(CO)C(O)C2O1 (centres undefined),1%,5,-3%,13,-20,-1%
C[C@H](CO)N1C[C@H](C)[C@@H](CN(C)S(C)(=O)=O)Oc2c(NC(=O)Nc3ccc(C(F)(F)F)cc3)cccc2C1=O,23µM*,-4,?,83,-2,-4%
O=C(O)[C@H](Cc1ccccc1)NC(=O)N1CCN(c2ccc(F)cc2)CC1,7%,-9,-7%,-23,-2,-4%
C=CCN1CCN(c2nc3ccccc3nc2C#N)CC1,-6%,.,?,.,.,.
O=C(OCC(=O)N1c2ccccc2Sc2ccccc21)c1cccnc1,-4%,-2,?,-1,24,1%
CCc1ccc(N2C(=O)C3CCCN3C2=S)cc1 (centres undefined),6%,7,?,-18,-15,.
O=C(c1ccc(Br)o1)N(Cc1ccccc1)c1ccccn1,-18%,32*,-22%,11,16,6%
Cc1ccc(C(=O)C[n+]2cccc3cc(C)ccc32)cc1,12µM*,-2,15µM*,5,-8,.
SMILES,DT40 TDP1 CPT,D3 ag,DT40 TDP1 no CPT,D3 antag,IL1B secr inh,ClpP mod
C=CCn1cn[nH]c1=S,5.2µM*,14,0%,12,26,1%
CN(C)C1(CN=Cc2cc(Cl)cc([N+](=O)[O-])c2O)CCCCC1,-5%,-7,-24%,-68*,-7,.
CCOC(=O)C1CCCN(C(=O)c2ccc3c(c2)N(Cc2ccccc2)C(=O)c2ccccc2S3(=O)=O)C1 (centres undefined),?,-2,?,.,.,3%
O=C(NCCc1ccccc1)c1nc2nc(-c3cccs3)cc(C(F)(F)F)n2n1,21µM*,6,29µM*,?,0,?
Cc1cc(NC(=O)CCCS(=O)(=O)c2nc(-c3cccs3)cc(C(F)(F)F)n2)no1,2.6µM*,-11,2.6µM*,-106*,-69*,?
CCN(CC(=O)Nc1ccc(OC)cc1)C(=O)Cc1cccs1,-1%,1,9%,?,26,.
O=C(NCCc1ccccc1)C(=O)N/N=C/c1ccc2c(c1)OCO2,23µM*,-10,21µM*,-23,0,-4%
Cc1ccc(N2CCN(c3ccc(C)cc3)C2c2cccnc2)cc1,23µM*,5,?,8,-86*,-3%
O=C(NC(=S)Nc1ccc(S(=O)(=O)N2CCCCCC2)cc1)c1cccs1,?,4,21µM*,-15,20,1%
CC(C)CCNC(=O)COC(=O)/C=C/c1ccc2ccccc2n1,?,-5,?,-16,-59*,-3%
COc1ccc(-c2cccc([C@H]3[C@@H]4C=CC[C@@H](C)[C@@H]4C(=O)N3Cc3ccccc3)c2)cc1,23µM*,-21,21µM*,-3,-23,-10%
COc1ccccc1-c1c(C)oc2c(CN3CCCC(C)C3)c(O)ccc2c1=O (centres undefined),-9%,8,?,0,-11,.
CC(NC(=O)c1sc2ncccc2c1-n1cccc1)c1ccccc1 (centres undefined),?,4,23µM*,.,.,-2%
CCOc1ccc(-c2c(C)nn3c(C)c(C(=O)NCCc4ccc(C)cc4)cnc23)cc1OCC,?,-10,?,.,.,-6%
CCCn1c(SCC(=O)c2cc(C)n(-c3ccc4c(c3)OCO4)c2C)n[nH]c1=O,23µM*,3,6.5µM*,30,9,0%
COc1ccccc1-c1c(C)oc2cc(OC(=O)c3ccco3)ccc2c1=O,?,-2,?,4,3,273%
